This is a sample that favours compounds with a hit; in the whole collection about 0.28% have one here.
hcGAS inh: inhibitors of human cGAS. inhibition, % at 12.5 µM. recombinant h-cGAS, ATP depletion, Kinase-Glo luminescence. 290,000 tested, 0.081% active. AID 1259398;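 note: 0% = vehicle reaction and 100% = reaction without DNA for no activity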
NPYLR7 agonist: mosquito NPYLR7 agonism; HEK293T NPYLR7/Galpha15, GCaMP6s calcium fluorescence; activation, % at 10 µM; 270,000 tested, 0.15% active; AID 1259423; in the data active = activation above about 40%;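 note: 0% = vehicle and 100% = reference agonist at the receptor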
mcGAS lum: mouse cGAS inhibition by luminescence; Q8C6L5; recombinant cGAS, Kinase-Glo ATP depletion luminescence; inhibition, % at 12.5 µM; 160,000 tested, 0.15% active; AID 1259399;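 note: 0% = negative control wells and 100% = reference inhibitor with no enzyme activity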
* = called active by the depositor; . = not tested or not shown. Cut-off read from the data, not from the text of the source, unless noted: active = inhibition above about 40%; inactive = the rest.

SMILES	hcGAS inh	NPYLR7 agonist	mcGAS lum
CCCC(NC(=O)C1CNC1)c1ccccc1 (stereo unspecified)	-3.6	-1.1	.
Cc1cc(C)n(CCNc2nc3c(C)cc(Cl)cc3s2)n1	-5.1	-2.5	.
CCN(CC)CCN(C(=O)CCS(=O)(=O)c1ccccc1)c1nc2c(OC)ccc(C)c2s1	-7.1	-12.0	-7.5
Cc1ccc(Cl)c(OC2CC3CCC(C2)N3C(=O)c2ccc(CSCCc3ccccc3)cc2)c1 (stereo unspecified)	-15.1	9.4	-8.4
Fc1ccc(C2=NNC(=Nc3ccccn3)SC2)cc1	-2.8	2.3	.
CN(C)C(N)=NCCC[C@H](N)C(=O)O	-1.7	-2.1	-2.9
Cn1cc(S(=O)(=O)Nc2ccc(F)cn2)nc1Cl	-4.1	-5.3	.
OCc1cc2ccccc2nc1-c1ccc2c(c1)OCCO2	-7.9	-0.3	-16.0
O=C(c1ccc([N+](=O)[O-])cc1)N1CCCc2ccccc21	-5.6	3.9	.
CC(C)N1C(=O)C(=Cc2ccc(O)cc2)SC1=S	-8.1	5.1	-8.3
O=C1CCCCCN1CP(=O)(O)CN1CCCCC1	-8.2	.	-4.0
COC(=O)c1ccc(COC(CN2CCN(C(=O)c3ccc(Cl)cc3)CC2)c2ccc(Cl)cc2)cc1 (stereo unspecified)	-7.0	.	-4.7
Cc1[nH]c(/C=C2\C(=O)Nc3ccccc32)c(C)c1CCC(=O)O	-1.1	74.1*	.
O=C(NCC1Cc2cccc(F)c2O1)c1ccc(F)cc1 (stereo unspecified)	-1.0	5.0	-4.3
C#CCOCC(O)CN(Cc1ccc(F)cc1)Cc1ccc2c(c1)OCO2 (stereo unspecified)	-4.2	8.8	76.7*
CCCn1ncc(C(=O)N2CCCCC2CCn2ccnc2)c1C (stereo unspecified)	-2.7	.	.
CCC(C)NC(=O)CN(C)C(=O)c1csc(Nc2cccc(C(F)(F)F)c2)n1 (stereo unspecified)	-8.6	.	-5.6
COCCOc1ccc(NS(=O)(=O)c2cn(C)c(Cl)n2)cn1	-9.2	99.0*	.
CCOC(=O)C(=O)N1CCN(c2nccc(-c3ccc(C(C)(C)C)cc3)n2)CC1	-3.2	6.2	-6.5
O=C(NC1CCN(c2ccccc2C(=O)N2CCCC2)CC1)c1ccco1	-3.1	-1.9	-6.2
COc1ccc(-c2[nH]ncc2CN(C)Cc2cc(C)no2)c(OC)c1	-10.8	11.5	.
COc1ccc(-c2ccc(N)nc2)c(C)c1	-1.9	21.4	.
O=[N+]([O-])c1ccc2nc(C(F)(F)F)[nH]c2c1	41.4*	11.7	.
Cc1ccc(Nc2nc(NCCN(C)C)nc3nccnc23)c(C)c1	-6.6	9.2	.
O=C(NCc1ccccn1)c1cc2c(ccc3ccccc32)oc1=O	-6.0	11.1	.
SMILES	hcGAS inh	NPYLR7 agonist	mcGAS lum
Cc1cccc(CN2CCN(c3ccc(Cl)cc3)C(=O)C2C)c1 (stereo unspecified)	-3.2	-0.7	74.2*
COc1ccccc1N=c1oc2cc(O)ccc2cc1-c1nc2ccccc2[nH]1	-3.8	81.5*	-5.4
O=C(O)c1cc2c(ccc3ccccc32)oc1=O	16.5	-6.4	41.8*
Cc1ccc(C)c(-c2ccc3nc(-c4cccc([N+](=O)[O-])c4)c(CN4CCNCC4)n3c2)c1	-4.8	21.3	.
O=C1NCCCCC1NC(=O)C1CC1(c1ccccc1)c1ccccc1 (stereo unspecified)	-5.7	-3.0	-3.6
COc1ccccc1CNC(=O)CN1CCc2ccccc2C1	-13.5	4.6	.
O=C1c2ccccc2-c2nn(CN3CCN(c4ccccc4)CC3)c3cccc1c23	14.5	87.7*	4.4
CC1C(=O)c2cccc3c(=O)n(-c4ccccc4)c(O)c(c23)C1=O (stereo unspecified)	4.4	82.9*	.
COC(=O)C1CCN(C(=O)Cn2cc(C(F)(F)F)cc(Cl)c2=O)CC1	-11.6	0.8	.
N#C/C(=C\c1ccc(O)c(O)c1)C(=O)c1ccc(O)c(O)c1	18.6	16.1	15.4
O=C(N=C(c1ccccc1)C(Cl)Cl)NC(=C(Cl)Cl)c1ccccc1	-11.0	-0.7	.
COc1cc(CSc2nnc(NC(=O)C3CCC3)s2)cc(OC)c1	-6.1	35.2	83.4*
CC(C)CN1C(=O)C(=Cc2c(N3CCN(CCO)CC3)nc3ccccn3c2=O)SC1=S	-3.6	79.0*	-5.1
CNC(=O)c1cnc(/C=C/c2csc(-c3ccsc3)n2)[nH]c1=O	2.4	67.1*	.
O=C1CCCCCN1CO	82.9*	-5.5	2.8
COc1ccc(CNC(=O)c2sc(=O)n(Cc3cccc(F)c3)c2C)cc1	-7.0	13.5	.
